Hits are enriched below; roughly 19% of the tested compounds scored in any of these assays.
TDP1 cell noCPT: qHTS for Inhibitors of human tyrosyl-DNA phosphodiesterase 1 (TDP1): qHTS in cells in absence of CPT. DT40 Tdp1-/- hTDP1 cells, no CPT, ATP luminescence, 48 h. Potency, µM (highest dose often 46.2 µM), inactives show at the highest dose activity change, negative = growth inhibition, usual class: inhibitors. actives 15% (n = 420,000). AID 686978, 2013; also: nearly all actives have a fitted effect of over 55% in size
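Seeded 400 DT40-hTDP1 cells/well (vehicle DMSO, no 20 nM CPT); pinned compounds; ≥48 hr at 37 °C; CellTiter-Glo luminescence as viability measure.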
HT1080NT lethal: kills 2HG-producing HT-1080-NT fibrosarcoma cells. HT-1080-NT fibrosarcoma viability, CellTiter-Glo ATP luminescence, 48 h. Potency, µM (top dose mostly 46.1 µM), for the others: top-dose activity, negative = less viability, actives largely listed as cytotoxic. actives 1.6% (n = 360,000). AID 686970;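 also: NT is the 2HG producing partner of a matched IDH1 knockdown line; 0% = DMSO-treated cells and -100% = media-only wells without cells; nearly all actives have a fitted effect of over 55% in size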
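A 48-hour cytotoxicity screen used HT-1080-NT cells plated 2 hours before compound delivery. ATP-based CellTiter-Glo luminescence measured viability, normalized to DMSO and no-cell controls.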
KB-3-1 cytotox: kills parental KB-3-1 adenocarcinoma cells | actives 1.4% (n = 400,000) | AID 1347075 | Potency, µM (series often up to 46.1 µM), actives largely listed as cytotoxic | KB-3-1 viability, CellTiter-Glo ATP luminescence, 72 h; also: nearly all actives have a fitted effect of over 60% in size
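Cytotoxicity measured as CellTiter-Glo luminescence after 72 h at 37 C. Compound titrations were pinned onto drug-naive KB-3-1 parental adenocarcinoma cells grown in DMEM with 10% FBS, and normalized data fitted to concentration-response curves.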
DT40 TDP1 CPT: growth inhibition of DT40 Tdp1-/-;hTDP1 cells with camptothecin (screen for TDP1 inhibitors); chicken DT40 Tdp1-/-;hTDP1 cells + 20 nM CPT, ATP luminescence, 48 h; Potency, µM (series often up to 46.2 µM), inactives show top-dose activity change, negative = growth inhibition, actives largely listed as inhibitors; actives 12% (n = 420,000); also: nearly all actives have a fitted effect of over 55% in size
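Cell growth measured by CellTiter-Glo luminescence after a minimum 48 h, 37 C compound exposure with 20 nM CPT in Tdp1-knockout DT40 cells stably expressing hTDP1, seeded 400/well; qHTS titration format.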
KB-V1 cytotox: kills drug-selected multidrug resistant KB-V1 cells; KB-V1 MDR cells viability, CellTiter-Glo, 72 h; Potency, µM (top dose mostly 46.1 µM), actives largely listed as cytotoxic; actives 3.4% (n = 400,000); AID 1347076; also: nearly all actives have a fitted effect of over 60% in size
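Readout: CellTiter-Glo luminescence, 10 min after addition. Cells: KB-V1 MDR subline, 72 h at 37 degrees C with compound. Analysis: corrected, normalized data fitted to concentration-effect curves.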
HT1080 IDH1KD tx: toxicity to HT-1080 IDH1 knockdown cells (counter line). HT-1080 IDH1 knockdown viability, ATP luminescence, 48 h. Potency, µM (highest dose often 46.1 µM), inactives show top-dose activity, negative = toxicity, hits mostly cytotoxic. actives 2% (n = 360,000);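 also: 0% = DMSO wells and -100% = cell-free medium wells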
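Knockdown cells (IDH1KD HT-1080) received compounds 2 h after plating at 750 cells/well and were kept 48 h at 37 °C in 5% FBS RPMI. A CellTiter-Glo luminescence read gave % activity for curve fitting.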
* marks the source's active call; other numbers are inactive results; i = inactive; u = inconclusive; x = not tested or not shown; [ ] = dose if it differs, or a comment. Calls follow the shape of the dose curve; as a rule, active = well fitted curve in the direction sought with a large enough effect; inconclusive = small, poorly fitted or top-dose-only effect, or another doubt; inactive = no such curve, though single readings can be large; an effect the other way counts as inactive or inconclusive. Unless noted, % is scaled to controls: 0 for no effect and ±100 for the full control effect; potency is read from the fitted curve at half-maximal effect.

SMILES	TDP1 cell noCPT	HT1080NT lethal	KB-3-1 cytotox	DT40 TDP1 CPT	KB-V1 cytotox	HT1080 IDH1KD tx
CN1CCN(c2ccc(NC(=O)c3cccc(OCc4ccccc4)c3)cc2)CC1	23µM*	21µM*	i	23µM*	i	18µM*
Cc1ccccc1-c1cc(C(=O)NCc2cccc(Br)c2)n(CC2CC(c3cccnc3)=NO2)n1 (stereo not drawn)	18µM*	-6%	i	u	u	-3%
CCN(CC)C(=O)c1sc2c(c1C)c(=O)n(-c1ccc(OC)cc1OC)c(=O)n2Cc1cc(C)ccc1C	u	x	i	u	i	x
CCCCn1c(N)c(N(CC(C)C)C(=O)c2ccc(C)c(S(=O)(=O)N3CCCCC3)c2)c(=O)[nH]c1=O	-12%	-12%	i	2%	i	0%
Cc1cccc(-n2c(C)nc3cc(C(=O)NC4CCCCCC4)ccc32)c1	23µM*	x	i	13µM*	i	x
COC(=O)c1ccccc1NC(=O)CN1C(=O)COc2ccc(Cl)cc21	u	x	i	-21%	u	x
CCCCNC(=S)N/N=C/c1ccc(C)s1	u	7%	i	u	u	17%
O=C(NNC(=O)c1cc(Br)c(Br)s1)c1csc(N2CCOCC2)n1	-9%	-17%	i	-1%	i	u
CCC1(c2ccccc2)ON(c2c(Br)cccc2Br)C1=O (stereo not drawn)	16µM*	u	i	18µM*	u	18µM*
COc1ccc(-n2nnnc2C2CCN(S(=O)(=O)c3ccc(NC(C)=O)cc3)CC2)cc1	4.6µM*	x	x	5.8µM*	x	x
CCOC(=O)C1=C(C)Nc2nc(SC)nn2C1c1ccc(C(=O)OC)cc1 (stereo not drawn)	-14%	2%	i	-3%	5.8µM*	9%
CC(NC(=O)CCSc1nc(-c2ccco2)cc(C(F)(F)F)n1)c1ccccc1 (stereo not drawn)	u	-1%	i	13µM*	u	-17%
CCOC(=O)C1=CCN(S(=O)(=O)c2ccc(F)cc2)C1c1cccc(F)c1 (stereo not drawn)	u	0%	i	-25%	u	-12%
CCCc1cc(=O)oc2c3c(c4c(c12)OC(C)(C)C=C4)OC(C)C(C)C3O (stereo not drawn)	6.5µM*	5.8µM*	u	8.2µM*	u	3.7µM*
COC(=O)C1=C(C)N(C)C(C)=C(C(=O)OC)C1c1ccc(Cl)cc1	u	3%	u	-24%	i	-8%
CC1Cn2c(nc3sc4c(c3c2=O)CC(C)(C)OC4)N1CCO (stereo not drawn)	1%	-2%	i	5%	i	2%
COc1ccc(C#Cc2cccc(-c3nc(C(=O)NCCCN4CCOCC4)cc4c3[C@H](CCO)N(S(=O)C(C)(C)C)C4)c2)cc1OC (stereo partly drawn)	23µM*	u	i	u	u	u
Cc1cccc(NS(=O)(=O)c2cccc(C(=O)NCC(c3ccc(F)cc3)N3CCOCC3)c2)c1 (stereo not drawn)	u	0%	u	u	21µM*	-7%
O=C(NCCN1CCC(n2c(=O)[nH]c3ccccc32)CC1)c1ccccc1C(F)(F)F	u	1%	i	u	i	7%
CN(Cc1nc2ccccc2c(=O)[nH]1)C(=O)c1ccc(S(=O)(=O)N2CCCC2)cc1	-3%	1%	i	-5%	i	-1%
O=C(Cn1c(SCCOc2ccccc2Cl)nc2ccccc21)N1CCCCC1	u	x	i	u	u	x
CC12CCC(c3c(C(=O)Nc4nccs4)nn(-c4ccccc4)c31)C2(C)C (stereo not drawn)	18µM*	u	i	16µM*	i	14µM*
O=C(c1ccc(N2CCCC2)c([N+](=O)[O-])c1)N1CCc2ccccc2C1	29µM*	-7%	u	16µM*	2.6µM*	-11%
CCN(CCCNC(=O)C1CCN(S(=O)(=O)N2CCOCC2)CC1)c1cccc(C)c1	16µM*	1%	i	u	i	0%
CC[C@H]1OC(=O)[C@H](C)[C@@H](O[C@H]2C[C@@](C)(OC)[C@@H](O)[C@H](C)O2)[C@H](C)[C@@H](O[C@@H]2O[C@H](C)C[C@H](N(C)C)[C@H]2O)[C@](C)(O)C[C@@H](C)C(=O)[C@H](C)[C@@H](O)[C@]1(C)O	-7%	-13%	i	-26%	u	2%
SMILES	TDP1 cell noCPT	HT1080NT lethal	KB-3-1 cytotox	DT40 TDP1 CPT	KB-V1 cytotox	HT1080 IDH1KD tx
NC(N)=NC1=NC(=O)C(Cc2ccccc2)S1 (stereo not drawn)	6%	17%	i	3%	i	15%
Cc1cc(N2CCN(C)CC2)nc2ccc(NC(=S)NCCCN3CCc4ccccc4C3)cc12	u	18µM*	i	u	i	16µM*
COc1ccc(-c2nc(N)n(S(=O)(=O)c3ccc(C)cc3)n2)cc1	u	-18%	i	u	u	0%
CC(C)C[C@@H](C(=O)NC1CCN(Cc2ccccc2)CC1)N1C(=O)N2CCc3c([nH]c4ccccc34)[C@@]2(C)C1=O	21µM*	u	u	12µM*	u	u
COc1ccc(CNC(=O)CCc2cn(C)c3ccccc23)cc1	-21%	x	x	-27%	x	x
CCCn1nnc(NC(=S)NC(=O)c2ccc(-c3ccc(Br)cc3)o2)n1	u	-2%	i	u	i	0%
Cc1cc(C)n2nc(SCC(=O)N3CCCC3)nc2n1	-17%	3%	i	20%	i	-1%
Cc1ccc(C(=O)COC(=O)CCC(=O)Nc2ccc(Oc3ccccc3)cc2)cc1C	-2%	x	i	9%	u	x
O=C(COC(=O)Cc1ccc(Br)cc1)NCc1ccc2c(c1)OCO2	-25%	11%	i	-9%	i	15%
CCCN(CC(=O)Nc1ccccc1OC)C(=O)Cn1[nH]c(=O)c2ccccc2c1=O	12%	-6%	i	-18%	i	-14%
c1ccc(-c2nc(NCC3CC3)nc3ccsc23)cc1	u	13%	i	16µM*	i	4%
CC(CN1CCc2nnc(CNC(=O)c3cccc(F)c3)n2CC1)c1ccccc1 (stereo not drawn)	u	x	x	-3%[9.04 µM]	x	x
COc1ccc2nc(NCc3ccc(OC)c(OC)c3OC)sc2c1	u	-26%	i	u	i	-16%
COc1ccc(CN2CCN(C(=O)c3ccc(S(=O)(=O)NCc4ccco4)cc3)CC2)cc1	18µM*	-25%	u	u	u	u
COc1cc(O)c(CCC(=O)c2cc(OC)c(OC)c(OC)c2)c(OC)c1	15µM*	5%	i	21µM*	u	4%
Cc1[nH]c2ccccc2c1/C=N/Nc1nc(Nc2ccccc2)nc(N2CCOCC2)n1	6.5µM*	u	u	8.2µM*	u	u

Screens as filed in PubChem.
